{"source": "PubChem BioAssay AID908", "about": "(National Center for Advancing Translational Sciences (NCATS), 2007)", "note": "This is one part of the list. Entries that show only a call come without a potency. Results filed as inconclusive are left out. Active and inactive are the calls of the source. The call rests on the fitted dose curve; in most records, active means well fitted inhibition curve with a large enough effect in the main read-out, with a control signal flat; inconclusive means small, poorly fitted or top-dose-only effect, or a change in a side signal; inactive means no such curve, though single readings can be large or run the other way.", "data": [{"target": "Caspase-7 (Homo sapiens) (UniProt P55210)", "sequence (P55210 24-198 limits assumed)": "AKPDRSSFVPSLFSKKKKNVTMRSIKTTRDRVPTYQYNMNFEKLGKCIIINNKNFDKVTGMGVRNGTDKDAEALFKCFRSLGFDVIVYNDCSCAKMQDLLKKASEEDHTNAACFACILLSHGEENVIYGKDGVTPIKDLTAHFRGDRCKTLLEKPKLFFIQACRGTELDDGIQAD", "sequence (P55210 207-303 limits assumed)": "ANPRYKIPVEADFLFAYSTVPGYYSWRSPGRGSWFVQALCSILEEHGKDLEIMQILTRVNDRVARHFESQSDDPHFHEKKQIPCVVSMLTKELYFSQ", "test": "Concentration-Response Counterscreen for Redox Active Inhibitors of Caspase-7: Cysteine", "conditions": "caspase-7 enzyme with cysteine, fluorogenic substrate; series mostly up to 57.5 µM", "text": "NIH Molecular Libraries Screening Centers Network [MLSCN]\nNIH Chemical Genomics Center [NCGC]\nPI Name: Dr. James Wells,\nDr. Enrique Perez-Paya, Dr.Janice Williams, Dr. Dennis Wolan, a person\nThe caspases (Cysteine Aspartyl Protease) comprise a related family of 14 dimeric proteases that are critical mediators of apoptosis (programmed cell death) and inflammation. The caspases represent an important class of drug targets for stroke, ischemia, cancer and inflammatory diseases. […] One goal of this project was to identify compounds that act as allosteric inhibitors via stabilizing the procaspase form of the enzyme. […]\nThe biochemical assay was configured using purified caspase 7 at a high enzyme concentration to promote formation of the homodimers and thus facilitate the identification of allosteric inhibitors. […] After initiation of the assay with substrate the plates were rapidly read using an automated robotic system (Kalypsys, Inc.) to maintain consistent timing. […] Product formation was also measured after 1 hour. […]\nCaspase 7 was prepared in buffer (50 mM HEPES pH 7.5, 50 mM KCl, 200 mM NaCl, 10 mM Cys (Aldrich cat# 861677), 0.1% CHAPS) at a concentration of 66.6 nM and 3 uL was dispensed to all wells using black solid Kalypsys 1536-well plates. […] The plates were then exposed using 405 nm excitation/520 nm emission filters for 4 sec and read at 20 sec intervals for 3 min. […]", "values": [{"compound": "N#CC1=C(N)Oc2cc(O)ccc2C1C1CCCCC1", "note": "(configuration not stated)", "Potency": "25.1 µM (active)"}, {"compound": "CCN1C(=O)/C(=C2/Sc3ccccc3N2CCCS(=O)(=O)O)SC1=S", "Potency": "inactive"}]}]}
